Laboratory results reported in PubChem BioAssay (EPA / NIEHS).
Records with an inconclusive call do not appear. Active and inactive are the calls of the source. The calls were made as follows: active = hit-call score of the fitted dose curve at least 0.9, where 1 is the maximum; inconclusive = response in the unintended direction; inactive = score below 0.9.

Biological target: rat Neonicotinoid receptor (NNR), Chrna7 (gene 25302) (UniProt Q05941)
Assay: NVS_LGIC_rNNR_BungSens: NovaScreen (NVS) Ligand-Gated Ion Channel Assay for rat Neonicotinoid receptor (NNR) (AID 2283315)
Procedure, shortened: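 Rat cortical membrane preparation incubated 2.5 h with tritiated or iodinated radioligand and test chemical. Bound radioactivity was filtered and counted by scintillation, and displacement was analysed against DMSO.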

rat Neonicotinoid receptor (NNR), Chrna7 (gene 25302), sequence (Q05941 whole entry, looked up): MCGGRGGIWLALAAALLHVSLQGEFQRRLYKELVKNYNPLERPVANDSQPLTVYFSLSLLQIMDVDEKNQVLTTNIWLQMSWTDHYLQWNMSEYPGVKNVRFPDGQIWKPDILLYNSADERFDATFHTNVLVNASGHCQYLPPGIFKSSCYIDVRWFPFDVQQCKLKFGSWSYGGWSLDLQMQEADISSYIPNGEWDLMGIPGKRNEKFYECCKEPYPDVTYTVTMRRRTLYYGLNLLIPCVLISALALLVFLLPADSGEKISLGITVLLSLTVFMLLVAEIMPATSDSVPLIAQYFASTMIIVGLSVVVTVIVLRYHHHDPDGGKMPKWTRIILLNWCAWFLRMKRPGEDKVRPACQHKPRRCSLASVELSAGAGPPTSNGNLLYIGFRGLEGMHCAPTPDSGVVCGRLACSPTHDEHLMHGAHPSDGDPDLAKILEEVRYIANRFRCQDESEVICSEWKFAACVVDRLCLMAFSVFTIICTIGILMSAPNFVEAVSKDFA

SMILES	AC50	outcome
c1ccc(C[n+]2cccc3ccccc32)cc1	25 µM (active)	–
Cc1occc1C(=O)Nc1ccc(C(=O)N2CCC(F)(F)/C(=C\C(=O)N3CCC(N4CCCCC4)CC3)c3ccccc32)cc1	4.14 µM (active)	–
CC(C)(C)c1csc(-c2cc3cc(OCc4ccccc4CC(=O)O)ccc3o2)n1	–	inactive
O=C1c2ccccc2C(=O)N1CCc1noc(-c2ccc(CN3CCCCCC3)s2)n1	–	inactive
COc1cc(C(=O)NC2CCN(C)CC2)ccc1Nc1ncc2c(n1)N(C1CCCC1)CC(F)(F)C(=O)N2C	–	inactive
COc1ccc2cc(S(=O)(=O)N[C@H](CC(=O)N[C@H](Cc3ccc(CN4[C@H](C)CCC[C@@H]4C)cc3)C(=O)N(C)C(C)C)c3ccc4c(c3)OCO4)ccc2c1	–	inactive
O=C(O)Cc1cc(I)c(Oc2ccc(O)c(I)c2)c(I)c1	–	inactive
CN(C)C(=O)C1(N2CCCCC2)CCN(CC[C@@]2(c3ccc(Cl)c(Cl)c3)CN(C(=O)c3ccccc3)CCO2)CC1	–	inactive
CN(C)c1ccc(C(=C2C=CC(=[N+](C)C)C=C2)c2ccc(N(C)C)cc2)cc1	16.4 µM (active)	–
O=C1CCC(C2CCCCC2)CC1	–	inactive
Clc1cc(Cl)c2c(c1)N=C1CCCCCN1C2	5.61 µM (active)	–
